Results reported in PubChem BioAssay AID1159580 (chemical genetic matrix, 2015).
Where “and” joins values, the source holds several entries; their conditions need not be identical. Equal values may be shown once. Out of some 5,500 compounds screened, about 2,000 (36%) were called active. Another 18% or so got no clear call; they are omitted. Cut-off read from the data, not from the text of the source: active = normalized growth mostly below about 0.91 (no sharp cut-off); inconclusive = no clear call, values can overlap the other calls; inactive = mostly above about 0.92. The list shows a part of the results.

Test: chemical genetic growth profiling, strain panel (AID 1159580);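 note: tested at 20 µM; growth read once vehicle control cultures reached saturation at 30 °C; 1 = growth at the plate median or of vehicle wells; lower values mean less growth of the strain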
Conditions: S. cerevisiae deletion strains, growth OD

Measured: normalized growth

COc1cc(/C=C/C(=O)O)ccc1O
inactive: locus YAL021C, strain ccr4, hits give low values 1 | locus YAL026C, strain drs2, hits give low values 1.01 | locus YAL030W, strain snc1, hits give low values 1.01 | locus YBL061C, strain skt5, hits give low values 1.01 | locus YBR009C, strain hhf1, hits give low values 1.02 | locus YBR021W, strain FUR4, hits give low values 1.01 | locus YBR023C, strain chs3, hits give low values 1.01 | locus YBR171W, strain sec66, hits give low values 1.01 | locus YBR229C, strain ROT2, hits give low values 1.01 | locus YBR231C, strain swc5, hits give low values 1.01 | locus YBR279W, strain paf1, hits give low values 1.01 | locus YCL011C, strain gbp2, hits give low values 1.01 | locus YCL016C, strain dcc1, hits give low values 1.01 | locus YCL029C, strain bik1, hits give low values 0.977 | locus YCL061C, strain MRC1, hits give low values 1.02 | locus YCL069W, strain vba3, hits give low values 0.998 | locus YCR088W, strain abp1, hits give low values 1.01 | locus YDL005C, strain med2, hits give low values 1.02 | locus YDL035C, strain GPR1, hits give low values 1.01 | locus YDL040C, strain nat1, hits give low values 1 | locus YDL074C, strain BRE1, hits give low values 1 | locus YDL101C, strain DUN1, hits give low values 1.02 | locus YDL185W, strain tfp1, hits give low values 0.971 | locus YDL192W, strain arf1, hits give low values 0.986 | locus YDR001C, strain nth1, hits give low values 1.01 | locus YDR069C, strain doa4, hits give low values 1.03 | locus YDR101C, strain arx1, hits give low values 0.961 | locus YDR137W, strain rgp1, hits give low values 1.01 | locus YDR150W, strain NUM1, hits give low values 1 | locus YDR159W, strain sac3, hits give low values 0.98 | locus YDR162C, strain NBP2, hits give low values 0.992 | locus YDR195W, strain ref2 0.966 | locus YDR297W, strain sur2, hits give low values 1.01 | locus YDR318W, strain mcm21, hits give low values 0.997 | locus YDR334W, strain swr1, hits give low values 1.01 | locus YDR335W, strain msn5, hits give low values 1.01 | locus YDR388W, hits give low values 0.979 | locus YDR392W, strain spt3, hits give low values 0.985 | locus YDR502C, strain sam2, hits give low values 0.984 | locus YEL003W, strain gim4, hits give low values 1 | locus YEL037C, strain rad23, hits give low values 1.01 | locus YEL061C, strain CIN8 (second series), hits give low values 1.01 | locus YEL061C, strain CIN8, hits give low values 0.972 | locus YER015W, strain faa2, hits give low values 1.01 | locus YER016W, strain bim1, hits give low values 1 | locus YER110C, hits give low values 0.981 | locus YER111C, strain swi4, hits give low values 1.01 | locus YER155C, strain BEM2 (second series), hits give low values 0.999 | locus YER155C, strain BEM2, hits give low values 1 | locus YER167W, strain BCK2, hits give low values 0.973 | locus YFR010W, strain ubp6, hits give low values 1.01 | locus YGL078C, strain dbp3, hits give low values 0.983 | locus YGL086W, strain mad1, hits give low values 0.952 | locus YGL167C, strain pmr1, hits give low values 1.01 | locus YGL173C, strain kem1, hits give low values 1.01 | locus YGL227W, strain vid30, hits give low values 1.01 | locus YGL240W, strain doc1, hits give low values 1.02 | locus YGL248W, strain PDE1, hits give low values 1.02 | locus YGL253W, strain hxk2, hits give low values 0.997 | locus YGR135W, strain pre9, hits give low values 0.995 | locus YGR252W, strain gcn5, hits give low values 1.07 | locus YHR013C, strain ard1, hits give low values 0.996 | locus YHR027C, strain rpn1, hits give low values 1 | locus YHR030C, strain SLT2, hits give low values 0.993 and 1.02 | locus YHR079C, strain IRE1 (second series), hits give low values 0.972 | locus YHR079C, strain IRE1, hits give low values 1.05 | locus YHR094C, strain hxt1, hits give low values 0.966 | locus YHR129C, strain ARP1, hits give low values 1 | locus YHR142W, strain chs7, hits give low values 1.01 | locus YHR200W, strain rpn10, hits give low values 0.989 | locus YIL066C, strain RNR3, hits give low values 1 | locus YIL073C, strain SPO22, hits give low values 0.99 | locus YIL125W, strain kgd1, hits give low values 0.968 | locus YIR030C, strain dcg1, hits give low values 0.983 | locus YJL092W, strain hpr5, hits give low values 1.01 | locus YJL095W, strain BCK1 (second series), hits give low values 1.01 | locus YJL095W, strain BCK1, hits give low values 1.03 and 1 | locus YJL115W, strain asf1, hits give low values 1.01 | locus YJL129C, strain trk1, hits give low values 1.01 | locus YJL134W, strain LCB3, hits give low values 0.999 | locus YJL154C, strain vps35, hits give low values 1 | locus YJL164C, strain tpk1, hits give low values 1 | locus YJL166W, strain qcr8, hits give low values 1.02 | locus YJL168C, strain set2, hits give low values 0.984 | locus YJL187C, strain SWE1 (second series), hits give low values 1.01 | locus YJR043C, strain POL32, hits give low values 1.03 | locus YJR066W, strain TOR1, hits give low values 0.995 | locus YKL009W, strain mrt4, hits give low values 1.01 | locus YKL068W, hits give low values 0.974 | locus YKL085W, strain MDH1 (second series), hits give low values 0.977 | locus YKL085W, strain MDH1, hits give low values 0.977 | locus YKL160W, strain elf1, hits give low values 1.01 | locus YKL190W, strain CNB1, hits give low values 0.995 | locus YKR001C, strain vps1, hits give low values 0.967 | locus YKR026C, strain gcn3, hits give low values 1.02 | locus YKR091W, strain srl3, hits give low values 1.01 | locus YLL001W, strain dnm1, hits give low values 1.01 | locus YLL026W, hits give low values 1.01 | locus YLL041C, strain sdh2, hits give low values 1.01 | locus YLR027C, strain aat2, hits give low values 1.01 | locus YLR039C, strain RIC1, hits give low values 0.99 | locus YLR058C, strain SHM2, hits give low values 1.01 | locus YLR102C, strain apc9, hits give low values 0.98 | locus YLR113W, strain HOG1, hits give low values 0.958 | locus YLR221C, strain rsa3, hits give low values 1.01 | locus YLR258W, strain gsy2, hits give low values 1.01 | locus YLR262C, strain YPT6 (second series), hits give low values 1.01 | locus YLR262C, strain YPT6, hits give low values 1.01 | locus YLR268W, strain sec22, hits give low values 0.967 | locus YLR320W, strain mms22, hits give low values 1 | locus YLR330W, strain CHS5, hits give low values 1.01 | locus YLR342W, strain FKS1 (second series), hits give low values 1.02 | locus YLR342W, strain FKS1, hits give low values 1.02 | locus YLR357W, strain rsc2, hits give low values 1.01 | locus YLR370C, strain arc18, hits give low values 1.02 | locus YLR371W, strain rom2, hits give low values 0.936 | locus YLR384C, strain iki3, hits give low values 1.01 | locus YLR418C, strain cdc73, hits give low values 0.968 | locus YML016C, strain PPZ1, hits give low values 1.01 | locus YML032C, strain rad52, hits give low values 1.01 | locus YML120C, strain ndi1, hits give low values 1 | locus YML124C, strain tub3, hits give low values 0.984 | locus YMR058W, strain fet3, hits give low values 1.02 | locus YMR078C, strain ctf18, hits give low values 0.984 | locus YMR125W, strain sto1, hits give low values 1 | locus YMR129W, hits give low values 1.01 | locus YMR205C, strain PFK2, hits give low values 1.01 | locus YMR223W, strain ubp8, hits give low values 1.01 | locus YMR231W, strain pep5, hits give low values 1.01 | locus YMR263W, strain SAP30, hits give low values 1 | locus YMR307W, strain GAS1, hits give low values 0.99 | locus YNL067W, strain RPL9B, hits give low values 1 | locus YNL071W, strain lat1, hits give low values 1 | locus YNL183C, strain NPR1, hits give low values 1 | locus YNL209W, strain ssb2, hits give low values 1.01 | locus YNL233W, strain BNI4, hits give low values 1.01 | locus YNL248C, strain rpa49, hits give low values 1.01 | locus YNL250W, strain rad50, hits give low values 0.995 | locus YNL271C, strain bni1, hits give low values 1 | locus YNL298W, strain CLA4, hits give low values 0.981 | locus YNL307C, strain MCK1, hits give low values 0.977 | locus YNL322C, strain KRE1 (second series), hits give low values 1.01 | locus YNL322C, strain KRE1, hits give low values 0.999 | locus YNR049C, strain mso1, hits give low values 1.01 | locus YNR052C, strain pop2, hits give low values 0.991 | locus YOL012C, strain htz1 0.646 | locus YOL147C, strain pex11, hits give low values 0.969 | locus YOR001W, strain rrp6, hits give low values 1.06 | locus YOR061W, strain CKA2, hits give low values 1.01 | locus YOR069W, strain VPS5, hits give low values 0.995 | locus YOR070C, strain gyp1, hits give low values 1.01 | locus YOR080W, strain dia2, hits give low values 1.01 | locus YOR083W, strain WHI5, hits give low values 1.02 | locus YOR106W, strain vam3, hits give low values 1.03 | locus YOR136W, strain idh2, hits give low values 0.974 | locus YOR144C, strain elg1, hits give low values 0.977 | locus YOR184W, strain ser1, hits give low values 1.01 | locus YOR231W, strain MKK1, hits give low values 1.03 | locus YOR265W, strain rbl2, hits give low values 1 | locus YOR270C, strain vph1, hits give low values 0.994 | locus YOR290C, strain snf2, hits give low values 1.01 | locus YOR316C, strain cot1, hits give low values 0.981 | locus YPL051W, strain arl3, hits give low values 1.01 | locus YPL078C, strain atp4, hits give low values 1.02 | locus YPL106C, strain sse1, hits give low values 1.01 | locus YPL240C, strain hsp82, hits give low values 1.02 | locus YPL241C, strain CIN2, hits give low values 0.999 | locus YPL256C, strain CLN2, hits give low values 1 | locus YPR119W, strain clb2, hits give low values 0.975 | locus YPR141C, strain kar3, hits give low values 0.975 | locus YPR163C, strain tif3, hits give low values 0.977 | locus YPR167C, strain met16, hits give low values 0.992 | strain wtn01, hits give low values 0.968
